In the supplement of paper PMC3898565:
Counter-ions that a name gives are not always drawn. ± gives the uncertainty stated by the source.

The molecules below were run on U87 (assay: cell viability relative to vehicle control; higher = less growth inhibition (less active)). Settings: 10 µM; 72 h.
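Further: viable cell number estimated from Alamar Blue fluorescence read at 560/90, part of a single-dose primary screen of an FDA-approved drug library.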

| Compound | cell viability |
| --- | --- |
| O=C1N[C@H](C(=O)O)CS1 [4-Thiazolidinecarboxylic acid, 2-oxo-, (R)- [CAS]] | 101.1 ± 0.43% |
| C#C[C@]1(O)CC[C@H]2[C@@H]3CCc4cc(O)ccc4[C@H]3CC[C@@]21C | 102 ± 2.1% |
| Cc1nc(=O)c2cc(CN(C)c3ccc(C(=O)N[C@@H](CCC(=O)O)C(=O)O)s3)ccc2[nH]1 | 85.4 ± 1.4% |
| CN1CCC(=C2c3ccccc3CC(=O)c3sccc32)CC1 | 109 ± 3.3% |
| O=C(O[C@@H]1C[C@@H]2C[C@H]3C[C@H](C1)N2CC3=O)c1c[nH]c2ccccc12 | 105.8 ± 0.72% |
| Nc1nc2ccc(OC(F)(F)F)cc2s1 [Riluzole] | 98.1 ± 1.5% |
| CC(C(=O)O)c1ccc(-c2ccccc2)c(F)c1 (centres undefined) [Flurbiprofen] | 105 ± 12% |
| C/C=C1\[C@H]2C=C(C)C[C@]1(N)c1ccc(=O)[nH]c1C2 | 106.5 ± 0.73% |
| CC[C@H]1OC(=O)[C@H](C)C(=O)[C@H](C)[C@@H](O[C@@H]2O[C@H](C)C[C@H](N(C)C)[C@H]2O)[C@](C)(OC)C[C@@H](C)C(=O)[C@H](C)[C@H]2N(CCCCn3cnc(-c4cccnc4)c3)C(=O)O[C@]12C | 103.4 ± 0.35% |
| CNCCCC12CCC(c3ccccc31)c1ccccc12 [Maprotilline HCl] | 102 ± 1.5% |
| CCc1oc2ccccc2c1C(=O)c1cc(Br)c(O)c(Br)c1 | 107.7 ± 0.81% |
| Cc1nccn1CC1CCc2c(c3ccccc3n2C)C1=O (centres undefined) [Ondansetron] | 99.8 ± 1.5% |
| C[C@@H]1CN(CCCn2c3ccccc3c3ccccc32)C[C@H](C)N1 [Rimcazole] | 109 ± 1.3% |
| CC(COc1ccccc1Cc1ccccc1)N1CCCCC1 (centres undefined) | 102.4 ± 0.48% |
| CN(C)CC[C@@H](c1ccc(Br)cc1)c1ccccn1 | 104.1 ± 0.82% |
| CCCN1CCCC[C@H]1C(=O)Nc1c(C)cccc1C | 107 ± 1.1% |
| CC(=O)N1CCN(c2ccc(OCC3COC(Cn4ccnc4)(c4ccc(Cl)cc4Cl)O3)cc2)CC1 (centres undefined) [Ketoconazole] | 94.3 ± 13% |
| CC(=O)CCCCn1cnc2c1c(=O)n(C)c(=O)n2C | 105 ± 1.2% |
| COCc1c(C(C)C)nc(C(C)C)c(/C=C/[C@@H](O)C[C@@H](O)CC(=O)O)c1-c1ccc(F)cc1 | 14.2 ± 3% |
| CN(C/C=C/C#CC(C)(C)C)Cc1cccc2ccccc12 | 103 ± 1.4% |

| Compound | cell viability |
| --- | --- |
| CN1CCC(=C2c3ccccc3CCc3sccc32)CC1 [Pizotyline] | 94.7 ± 13% |
| CC(=O)[C@]1(O)Cc2c(O)c3c(c(O)c2[C@@H](O[C@H]2C[C@H](N)[C@H](O)[C@H](C)O2)C1)C(=O)c1ccccc1C3=O [Idarubicin HCL] | 31.6 ± 2.3% |
| CCc1ccc(CCOc2ccc(CC3SC(=O)NC3=O)cc2)nc1 (centres undefined) | 105 ± 3.6% |
| C=C1/C(=C\C=C2/CCC[C@]3(C)[C@@H]([C@H](C)/C=C/[C@@H](O)C4CC4)CC[C@@H]23)C[C@@H](O)C[C@@H]1O | 100 ± 1.4% |
| C#C[C@]1(O)CC[C@H]2[C@@H]3CCc4cc(OC)ccc4[C@H]3CC[C@@]21C | 102.9 ± 0.33% |
| Cc1ccc(O)c([C@H](CCN(C(C)C)C(C)C)c2ccccc2)c1 | 103.8 ± 0.47% |
| CC(=O)NC[C@H]1CN(c2ccc(N3CCOCC3)c(F)c2)C(=O)O1 | 103 ± 1.8% |
| CC12CC3CC(C)(C1)CC(N)(C3)C2 | 123 ± 1.4% |
| CCCCc1oc2ccccc2c1C(=O)c1cc(I)c(OCCN(CC)CC)c(I)c1 [Amiodarone] | 105 ± 1.1% |
| CCC(=O)NS(=O)(=O)c1ccc(-c2c(-c3ccccc3)noc2C)cc1 | 108.7 ± 0.37% |
| CCS(=O)(=O)CCn1c([N+](=O)[O-])cnc1C | 101 ± 1.7% |
| NC(N)=NC(=O)c1nc(Cl)c(N)nc1N | 93.54 ± 0.1% |
| O=c1cnn([C@@H]2O[C@H](CO)[C@@H](O)[C@H]2O)c(=O)[nH]1 | 94.8 ± 1.9% |
| O=C(O)c1cc(/N=N/c2ccc(S(=O)(=O)Nc3ccccn3)cc2)ccc1O | 102 ± 1.6% |
| CNC(=C[N+](=O)[O-])NCCSCc1csc(CN(C)C)n1 | 99.1 ± 1.3% |
| CCN1CCC[C@H]1CNC(=O)c1cc(S(N)(=O)=O)ccc1OC | 102 ± 3.2% |
| CC(C)NCC(O)c1ccc(NS(C)(=O)=O)cc1 (centres undefined) [Sotalol] | 101.7 ± 0.99% |
| Cc1[nH]c(=O)c(C#N)cc1-c1ccncc1 | 109 ± 2.6% |
| O=c1c(-c2ccccc2)c1-c1ccccc1 [diphenylcyclopropenone] | 77.4 ± 6.9% |
